Assay outcomes (PubChem)
Sampled rows, rich in hits. Any-hit rate of the full collection: about 3.2%.
TR SRC2 fluor cs: Total Fluorescence Counterscreen for Inhibitors of the Interaction of Thyroid Hormone Receptor and Steroid Receptor Coregulator 2. hit rate 0.29% among 280,000. Potency, µM (titrated, usually from 106 µM), inactives show top-dose fluorescence change, negative = quenching. TRb/SRC2 Texas Red total fluorescence interference; active = well fitted curve in either direction with a large enough effect; inconclusive = small, poorly fitted or top-dose-only effect
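Flags fluorescent or light-absorbing compounds by total fluorescence, S + 2P, at 555 nm excitation and 632 nm emission. Mixture: 20 nM Texas Red SRC2 peptide, 0.6 uM human TRb LBD, 1 uM T3, 5% DMSO; compound exposure 5 h at ambient temperature.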
Tau ThT inhib: qHTS for Inhibitors of Tau Fibril Formation, Thioflavin T Binding; Microtubule-associated protein tau (Homo sapiens), P10636; recombinant tau K18 P301L, heparin-induced fibrillization, ThT fluorescence; Potency, µM (titrated, usually from 57.4 µM), without a hit: at the top dose activity, negative = inhibition, hits mostly inhibitors; hit rate 2.1% among 270,000; note: nearly all actives have a fitted effect of over 55% in size
Target sequence (P10636 561-689 P618L limits assumed): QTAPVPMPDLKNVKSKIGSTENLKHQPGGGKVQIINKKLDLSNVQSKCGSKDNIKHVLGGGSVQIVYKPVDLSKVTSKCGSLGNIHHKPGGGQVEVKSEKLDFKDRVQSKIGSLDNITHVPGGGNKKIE
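Aggregation was driven by heparin (20 uM final) acting on recombinant tau […] bearing P301L in 100 mM sodium acetate pH 7; fibrils were detected with Thioflavin T.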
Tau fluor counter: Counterscreen qHTS for Inhibitors of Tau Fibril Formation, Fluorescence Polarization. tau K18 P301L (four-repeat tau fragment) Alexa594 fluorescence, heparin fibrillization. Potency, µM (highest dose often 57.7 µM), inactives show at the top dose activity change, negative = decrease. hit rate 0.93% among 280,000. AID 1463, 2008; note: nearly all actives have a fitted effect of over 55% in size
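Human K18 P301L tau (15 uM unlabeled plus 0.24 uM Alexa 594-labeled, final) in 100 mM sodium acetate pH 7 was mixed with compound and 20 uM heparin and incubated 6 hr at 37 C.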
GoLoco inh red: qHTS Assay for Inhibitors of RGS12 GoLoco Motif Activity (Red Fluorophore); Guanine nucleotide-binding protein G(i) subunit alpha-1 (Homo sapiens), P63096; Gai1:RGS12 GoLoco peptide FP, rhodamine, 10 min; Potency, µM (highest dose often 61.6 µM), inactives show at the highest dose activity, negative = inhibition, actives largely listed as inhibitors; hit rate 0.44% among 230,000; AID 880, 2007; active = well fitted inhibition curve with a large enough effect, not every such curve was filed as active; inactive = no such curve, though single readings can be large or run the other way; note: nearly all actives have a fitted effect of over 30% in size
Tau FP inhib: qHTS for Inhibitors of Tau Fibril Formation, Fluorescence Polarization | K18 P301L tau heparin fibrillization, Alexa594 FP, 6 h | Potency, µM (series often up to 57.7 µM), for the others: at the highest dose activity, negative = inhibition, actives largely listed as inhibitors | hit rate 0.39% among 280,000 | AID 1468, 2008; note: nearly all actives have a fitted effect of over 55% in size
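Quantitative HTS format: compounds meet 15 uM recombinant K18 P301L tau and Alexa 594-tau tracer in 100 mM sodium acetate pH 7; 20 uM heparin triggers fibrillization at 37 C over 6 hr; FP gives the signal.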
TRb-SRC2 inh: qHTS for Inhibitors of the Interaction of Thyroid Hormone Receptor and Steroid Receptor Coregulator 2; AID 1469, 2008; TRbeta-SRC2 peptide binding, fluorescence polarization; receptor liganded with 1 µM T3; hit rate 0.065% among 280,000; Potency, µM (series often up to 106 µM), for inactives: at the top dose activity change, negative = inhibition, hits mostly inhibitors; Thyroid hormone receptor beta (Homo sapiens), P10828;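 note: plate controls were bound peptide for no effect and peptide without receptor for full effect; nearly all actives have a fitted effect of over 50% in size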
Target sequence (P10828 whole entry, looked up): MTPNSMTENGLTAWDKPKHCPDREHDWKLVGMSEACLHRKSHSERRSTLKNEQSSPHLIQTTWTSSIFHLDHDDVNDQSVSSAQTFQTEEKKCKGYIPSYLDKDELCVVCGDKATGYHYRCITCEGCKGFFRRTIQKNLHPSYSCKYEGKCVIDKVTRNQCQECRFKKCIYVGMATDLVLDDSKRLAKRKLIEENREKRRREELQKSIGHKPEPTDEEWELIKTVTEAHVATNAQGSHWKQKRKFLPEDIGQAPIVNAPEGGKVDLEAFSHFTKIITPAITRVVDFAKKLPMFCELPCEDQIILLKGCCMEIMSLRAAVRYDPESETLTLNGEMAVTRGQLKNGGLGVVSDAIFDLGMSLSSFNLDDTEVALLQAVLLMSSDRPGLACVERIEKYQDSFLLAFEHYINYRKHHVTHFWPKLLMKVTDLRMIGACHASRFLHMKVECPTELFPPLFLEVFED
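A fluorescence polarization screen tested compounds at multiple concentrations against complex formation between 0.6 uM TRb ligand-binding domain and 20 nM Texas Red SRC2 peptide, with 1 uM T3 present; readout after 5 hr.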
An asterisk follows results filed as active; ! = not confirmed by another sample; [ ] = another dose, or the depositor's remark. Unless noted, calls come from the whole dose curve; as a rule, active = well fitted curve in the direction sought with a large enough effect; inconclusive = small, poorly fitted or top-dose-only effect, or another doubt; inactive = no such curve, though single readings can be large; an effect the other way counts as inactive or inconclusive. Unless noted, % is set by controls: 0 for no effect and ±100 for the full control effect; potency is the fitted concentration of half-maximal effect.

CCN1C=C(Cc2ccc(F)cc2)C2=C(C1)C(c1ccc(F)cc1)C(C#N)=C(N)O2 (stereo unspecified) was read as TR SRC2 fluor cs 18%, Tau ThT inhib inconclusive, Tau fluor counter -24%, GoLoco inh red 76%, Tau FP inhib -11% and TRb-SRC2 inh -26%.
For CCOC(=O)C1=C(N)n2c(s/c(=C/c3ccco3)c2=O)=C(C(=O)OC)C1c1ccco1 (stereo unspecified) the results were TR SRC2 fluor cs -29%, Tau ThT inhib 14µM*, Tau fluor counter -26%, GoLoco inh red 193%, Tau FP inhib -18% and TRb-SRC2 inh 15%.
Screening CO[C@H]1COC(=O)C/C=C\[C@H](C)[C@@H](OC)COC(=O)C/C=C\[C@@H]1C returned TR SRC2 fluor cs 3%[11.2 µM], Tau ThT inhib inconclusive, Tau fluor counter -28%[11.6 µM], Tau FP inhib inconclusive and TRb-SRC2 inh -7%[11.2 µM].
For CC(=O)OCCN(C)c1cc(SC(C)C)c2nonc2c1[N+](=O)[O-] the results were TR SRC2 fluor cs -4%, Tau ThT inhib 14µM*, Tau fluor counter inconclusive, GoLoco inh red -9%, Tau FP inhib -17% and TRb-SRC2 inh 1%.
For CNC[C@@H](SC)c1ccc(O)c(O)c1 the results were GoLoco inh red 7%[14.2 µM].
For Cc1[nH]c2ccccc2c1/C=N/Nc1nc2ccccc2[nH]1 the results were TR SRC2 fluor cs 0%, Tau fluor counter inconclusive, GoLoco inh red -14%, Tau FP inhib -5% and TRb-SRC2 inh 2%.
`CC1=NN(c2ccc(C)c(C)c2)C(=O)/C1=C\C=C\c1ccc([N+](=O)[O-])o1` gave TR SRC2 fluor cs -20%, Tau ThT inhib 25µM*, Tau fluor counter inconclusive, GoLoco inh red 13%, Tau FP inhib inconclusive and TRb-SRC2 inh 3%.
`O=C(O)c1ccc2c(c1)C1C=CCC1C(c1ccncc1)N2` (stereo unspecified) gave TR SRC2 fluor cs -8%, Tau ThT inhib 25µM*, Tau fluor counter inconclusive, GoLoco inh red -14%, Tau FP inhib inconclusive and TRb-SRC2 inh 6%.
`COc1ccc(NC(=O)c2c(N)no[n+]2[O-])cc1` gave TR SRC2 fluor cs -4%, Tau ThT inhib -13%, Tau fluor counter -10%, GoLoco inh red 1%, Tau FP inhib -6% and TRb-SRC2 inh -3%.
`Cc1ccc(S(=O)(=O)NC2OC(=O)C(Cl)=C2Cl)cc1` (stereo unspecified) gave TR SRC2 fluor cs -4%, Tau ThT inhib 28µM*, Tau fluor counter -19%, GoLoco inh red -7%, Tau FP inhib inconclusive and TRb-SRC2 inh -15%.
O=C(NCCO)c1ccc2nc(-c3ccco3)c(-c3ccco3)nc2c1 was read as TR SRC2 fluor cs inconclusive, Tau ThT inhib 16µM*, Tau fluor counter 14µM*[quencher], GoLoco inh red -11%, Tau FP inhib inconclusive and TRb-SRC2 inh 7%.
CC/C=C\C/C=C\C/C=C\C/C=C\C/C=C\C/C=C\CCC(=O)O was read as TR SRC2 fluor cs -5%, Tau ThT inhib 16µM*!, Tau fluor counter -1%, GoLoco inh red -5%, Tau FP inhib inconclusive and TRb-SRC2 inh 5%.
Screening CN(C)CCN1C(=O)CC[C@]2(C)C1=CC[C@@H]1[C@@H]2CC[C@]2(C)[C@H]1CC[C@]2(C)O returned GoLoco inh red 4%[14.2 µM].
Screening CCCCCCCCCCCCCCN(C)C returned TR SRC2 fluor cs -2%[201 µM] and TRb-SRC2 inh 9%[201 µM].
Screening CN1CCc2c(sc3c2C(=O)NC(c2ccc(OC(=O)c4ccc(Cl)cc4)cc2)N3)C1 (stereo unspecified) returned TR SRC2 fluor cs -3%, Tau ThT inhib 6.3µM*, Tau fluor counter -12%, Tau FP inhib -4% and TRb-SRC2 inh -4%.
Screening CCN1C(=O)/C(=C\c2ccco2)C(C(=O)OC)=C1C returned TR SRC2 fluor cs 0%, Tau ThT inhib inconclusive, Tau fluor counter -6%, GoLoco inh red -1%, Tau FP inhib -4% and TRb-SRC2 inh -4%.
For CCOc1ccc(Cn2c(O)cc(=O)[nH]c2=O)cc1 the results were TR SRC2 fluor cs -4%, Tau ThT inhib 16µM*, Tau fluor counter -22%, GoLoco inh red 97%, Tau FP inhib inconclusive and TRb-SRC2 inh -22%.
`N#Cc1cccc(-c2ccc3ncnc(NCc4ccccc4)c3c2)c1` gave GoLoco inh red 9%.
C/C=C(/C)C(=O)O[C@H]1C[C@@]2(C)O[C@H]2[C@@H](OC(C)=O)C2(C)CC[C@@](O)(C(C)C)C12 (stereo partly specified) was read as TR SRC2 fluor cs -3% and TRb-SRC2 inh -11%.
`O=[N+]([O-])c1ccc(NCCCN2CCOCC2)c([N+](=O)[O-])c1` gave TR SRC2 fluor cs -2%, Tau ThT inhib inconclusive, Tau fluor counter -11%, GoLoco inh red 2%, Tau FP inhib -18% and TRb-SRC2 inh -3%.
`CCc1ccc(OCC(=O)NC(NC(=S)Nc2ccccc2C)C(Cl)(Cl)Cl)cc1` (stereo unspecified) gave TR SRC2 fluor cs 1%, Tau ThT inhib 6%, Tau fluor counter 5%, GoLoco inh red -2%, Tau FP inhib 5% and TRb-SRC2 inh 14%.
Screening O=C(NNc1c2ccccc2nc2ccccc12)c1ccc(O)cc1O returned TR SRC2 fluor cs -29%, Tau ThT inhib 2.2µM*, Tau fluor counter 13µM*[quencher], GoLoco inh red 75%, Tau FP inhib 8% and TRb-SRC2 inh 8%.
For COc1ccc2nc(N3C(=O)/C(=C/c4ccccc4)NC3=S)sc2c1 the results were TR SRC2 fluor cs -2%[53 µM], Tau ThT inhib 4µM*, Tau fluor counter inconclusive, GoLoco inh red 192%, Tau FP inhib -3% and TRb-SRC2 inh -2%[53 µM].
Oc1ccc(/C=N/Nc2ccnc3cc(Cl)ccc23)cc1O was read as TR SRC2 fluor cs -8%, Tau ThT inhib 10µM*, Tau fluor counter 16µM*[quencher], GoLoco inh red 8%, Tau FP inhib 13% and TRb-SRC2 inh -8%.
